Assay results from PubChem BioAssay (NCI).
Compounds without any hit were thinned out: in the full panel of roughly 79,000, 15% have a hit. No stated cut-off is given here; in the data, active means growth inhibition above about 70%; inactive means the rest.

Legend:
[1] = NCI Yeast Anticancer Drug Screen. Data for the rad50 strain (AID 155);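 further: 0% = growth of vehicle-only cultures of the same strain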; details: S. cerevisiae rad50 strain growth inhibition; at 50.0 µM; active compounds read high
Method in brief: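 A DNA repair-deficient yeast mutant serves as the test organism; compound-induced growth inhibition is calculated against vehicle-treated cells.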

[2] = NCI Yeast Anticancer Drug Screen. Data for the mec2-1 strain (AID 157); details: S. cerevisiae mec2-1 strain, at 50.0 µM, active compounds read high
Method in brief: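 Growth inhibition is read against vehicle-treated controls after compound exposure of the mec2-1 yeast strain, which is defective in DNA damage repair or cell cycle control.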

[3] = NCI Yeast Anticancer Drug Screen. Data for the sgs1 mgt1 strain (AID 161);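 further: 0% = growth of cultures given vehicle only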; details: S. cerevisiae sgs1 mgt1 strain, at 50.0 µM, active compounds read high
Method in brief: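 This yeast growth screen uses a strain with defined DNA-repair lesions; compound-treated growth is compared with vehicle-treated growth.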

[4] = NCI Yeast Anticancer Drug Screen. Data for the cln2 rad14 strain (AID 165);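 further: 0% = growth equal to vehicle treated cultures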; details: S. cerevisiae cln2 rad14 strain, at 50.0 µM, active compounds read high
Method in brief: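 Growth inhibition, relative to vehicle-treated controls, is the read-out. The test organism is a yeast strain with defined genetic alterations, cln2 rad14.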

[5] = NCI Yeast Anticancer Drug Screen. Data for the bub3 strain (AID 167); details: S. cerevisiae bub3 mutant strain, at 50.0 µM, active compounds read high
Method in brief: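 Inhibition values come from growth of compound-treated mutant yeast normalised to vehicle-treated controls.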

[6] = NCI Yeast Anticancer Drug Screen. Data for the mlh1 rad18 strain (AID 175); details: S. cerevisiae mlh1 rad18 strain growth inhibition; at 50.0 µM; active compounds read high
Method in brief: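 Cells of a genetically altered yeast strain, deficient in DNA damage repair, were treated with compound. Their growth was then compared with that of vehicle-treated cultures to give inhibition.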

Measured: growth inhibition

CCOC(=O)/C=C1\CONC(c2ccc(OC)cc2)=N1
inactive: [1] -9.1% | [2] -5.3% | [3] -12.4% | [4] -19.2% | [5] 3.4% | [6] 2%

BrCCOc1ccccc1
inactive: [1] 19.4% | [2] 8% | [3] -28.6% | [4] -29.5% | [5] -8.3% | [6] -25.5%

O=C(OCCCCO)c1cc([N+](=O)[O-])cc([N+](=O)[O-])c1
inactive: [1] -12.8% | [2] 13.9% | [3] 0.1% | [4] 0.7% | [5] 12.1% | [6] -27.9%

NC1=NC2(COC(c3ccccc3)(c3ccccc3)c3ccccc3)OC(COC(c3ccccc3)(c3ccccc3)c3ccccc3)C(O)C2O1 (stereo unspecified)
inactive: [1] 28.4% | [2] -5.4% | [3] 30.6% | [4] 5.25% | [5] 34.4% | [6] 13.4%

O=C1c2ccccc2C(=O)c2nc3ccc(Cl)cc3cc21
inactive: [1] -12.3% | [2] -18.4% | [3] 1.35% | [4] 21.3% | [5] -12.5% | [6] -10.8%

COc1ccc(/C=C(\C#N)c2ccccc2NC(C)=O)cc1
inactive: [1] 6.9% | [2] 7.4% | [3] -2.95% | [4] -42.8% | [5] -10.5% | [6] 19.8%

COC(=O)OC(C#N)c1cccc([N+](=O)[O-])c1 (stereo unspecified)
inactive: [1] 15.8% | [2] 8.8% | [3] 6.2% | [4] -13.7% | [5] -3.9% | [6] 9%

CC1CC(C)C2=NOS3=C2C1=NO3 (stereo unspecified)
inactive: [1] 43.3% | [2] 16.6% | [3] 36.1% | [4] 21.4% | [5] 28.4% | [6] 22.9%

CN1N=C(c2ccncc2)OC1c1ccc(C(F)(F)F)cc1 (stereo unspecified)
inactive: [1] 13.9% | [2] -20.6% | [3] 1.35% | [4] 11.3% | [5] -19.6% | [6] -12.5%

CCNC(=O)c1ccccc1C(=O)c1ccccc1
inactive: [1] -4.55% | [2] 1.2% | [3] 6.55% | [4] 12.8% | [5] -0.75% | [6] 11.5%

COc1cc2ccc3c4cc(OC)c(OC(C)C)cc4cnc3c2cc1OC
inactive: [1] -48.9% | [2] -15.3% | [3] -0.9% | [4] 29.6% | [5] -10.5% | [6] -4.45%

O=C(O)c1ccccc1NCn1c(=S)sc2ccccc21
inactive: [1] 63% | [2] 45.8% | [3] 60.6% | [4] 5.5% | [5] 43.8% | [6] 53.9%

Cn1c(=O)ccc2c1nc1ccccc1[n+]2[O-]
inactive: [1] -6.25% | [2] 4.65% | [3] -6.7% | [4] -30.8% | [5] 4.75% | [6] -11.8%

Nc1c[nH]c(=S)s1
inactive: [1] 36.9% | [2] 18.8% | [3] 54.7% | [4] 0.9% | [5] 39.6% | [6] 51.2%

COc1ccc(-c2csc(N)n2)cc1OC
inactive: [1] 2.15% | [2] -3.9% | [3] 4.4% | [4] -66.7% | [5] -10.4% | [6] 1.9%

N/C(=N\O)c1c(Br)n(C2OC(CO)C(O)C2O)c2ncnc(N)c12 (stereo unspecified)
inactive: [1] 12.1% | [2] 11.7% | [3] 4.7% | [4] 10.8% | [5] -2.05% | [6] 1.75%

CCO/C(C)=C(/C(C)=O)C(=O)NC1CCCCC1
inactive: [1] -1.65% | [2] 15.5% | [3] -0.1% | [4] 9.75% | [5] -3.25% | [6] -11.2%

COc1cc(C)cc(O)c1C=O
inactive: [1] 9.9% | [2] -9.95% | [3] -0.1% | [4] -17.1% | [5] -0.2% | [6] 3.45%

CCOC(=O)/C(Cl)=C1\SN(C(=O)OCC)N=C1C
inactive: [1] -7.65% | [2] -3.7% | [3] -11.4% | [4] 54.7% | [5] 3.8% | [6] 3.65%

Cc1ccc(S(=O)(=O)OCC(C)(C)CC#N)cc1
inactive: [1] 10.9% | [2] 30.6% | [3] 35.9% | [4] 16.9% | [5] 46.4% | [6] 23.9%

CCCCOC1CCC(O)C2CCCCC12 (stereo unspecified)
inactive: [1] 5.15% | [2] -2.5% | [3] -1.9% | [4] -0.7% | [5] -0.95% | [6] 9.85%

O=C1C=C(CCC2=CC(=O)c3ccccc3C2=O)C(=O)c2ccccc21
inactive: [1] 4.65% | [2] -23.5% | [3] -26.9% | [4] -10.9% | [5] -26.5% | [6] -28.6%

O=[N+]([O-])c1ccc2c(c1)Cc1cccc([N+](=O)[O-])c1-2
inactive: [1] 2% | [2] -2.1% | [3] 0.25% | [4] -21.9% | [5] -5.9% | [6] 9.5%

CCOC(=O)c1ccc(NC(=S)N2CCOCC2)cc1
inactive: [1] 13.1% | [2] 6.8% | [3] 14.8% | [4] 8.7% | [5] 2.55% | [6] -2.8%

CCN1C(NN)=NS(=O)(=O)c2ccccc21
inactive: [1] -31.1% | [2] -7.55% | [3] -15.2% | [4] -19.9% | [5] 8.2% | [6] 10.8%

CC(C)N(C(=O)c1ccc([Si](C)(C)C)c(C(=O)N(C(C)C)C(C)C)n1)C(C)C
inactive: [1] 30.6% | [2] 19.8% | [3] 20.9% | [4] 9.4% | [5] 0.1% | [6] 28.5%

Cc1ccc2c(c1)SC(c1cc3c(cc1Br)OCO3)S2 (stereo unspecified)
inactive: [1] -10.7% | [2] -22.1% | [3] 4.65% | [4] 34.9% | [5] 32.5% | [6] -18.4%

O=C1CSC(=NCCN=C2NC(=O)CS2)N1
inactive: [1] 10.5% | [2] 18.3% | [3] 9.25% | [4] 1.6% | [5] 15.1% | [6] 28.2%

[N-]=[N+]=NC[C@H]1OCO[C@H](CN=[N+]=[N-])[C@H]2OCCOCCOc3ccccc3OCCOCCO[C@@H]21
inactive: [1] -13.2% | [2] -9.65% | [3] -11.6% | [4] -15.6% | [5] -30.9% | [6] -18.1%

O=C(NCCCCCCNC(=O)C1CCCN1C(=O)OCc1ccccc1)C1CCCN1C(=O)OCc1ccccc1 (stereo unspecified)
inactive: [1] 0.6% | [2] -24.2% | [3] -8.15% | [4] -1.9% | [5] -5.7% | [6] 6.4%

CCCCCNN
inactive: [1] 0.95% | [2] -4.6% | [3] -8.5% | [4] 9.55% | [5] -6.75% | [6] 26.6%

O=C(Nc1nc2c(ncn2C2OC(CO)C(O)C2O)c(=O)[nH]1)c1ccccc1 (stereo unspecified)
inactive: [1] 2.45% | [2] -26.9% | [3] -20.2% | [4] 11.6% | [5] 12.7% | [6] 15.6%

CNCCN(C)Cc1ccccc1
inactive: [1] -17.4% | [2] -24.6% | [3] -3.8% | [4] 11% | [5] 10.7% | [6] -8.3%

CC(=O)Nc1cc(Br)cc2c1-c1ccc(Br)cc1C2
inactive: [1] 36.7% | [2] 14.7% | [3] 16.2% | [4] 8.2% | [5] 5.3% | [6] 23.4%

O=C(CCC(O)c1ccccc1)c1ccccc1 (stereo unspecified)
inactive: [1] -13.6% | [2] -12.3% | [3] -9.3% | [4] -10.9% | [5] 0% | [6] 2.35%

O=C(O)CCNCCCCNCCC(=O)O
inactive: [1] 6.2% | [2] -11.8% | [3] -23.9% | [4] -1.5% | [5] -22.6% | [6] -22.3%

O=C1c2ccccc2SC[C@@H]2CCCN12
inactive: [1] 22.9% | [2] -7.75% | [3] -3.6% | [4] 9.35% | [5] 3.35% | [6] 2.35%

CCCCCCCCCCC(=O)OCC
inactive: [1] -30.2% | [2] 0.65% | [3] -21.4% | [4] -1.85% | [5] 1.2% | [6] -32.8%

ClC1=C(Cl)C2(Cl)C=CC1(Cl)C2
inactive: [1] 4.05% | [2] -3.05% | [3] 4% | [4] -14.2% | [5] 1.9% | [6] 6.6%

CC(C)COC(=O)c1ccc(NC(=O)CN2CC(C)OC(C)C2)cc1 (stereo unspecified)
inactive: [1] 43.8% | [2] -10.4% | [3] 61.9% | [4] 56.5% | [5] 7.95% | [6] 47%

CCCOc1ccc(/C=C\c2cc(OC)c(OC)c(OC)c2)cc1
inactive: [1] 0.85% | [2] 3.9% | [3] -2.05% | [4] 3.4% | [5] 10.1% | [6] 43.5%
